From PubChem BioAssay
Only some compounds are listed: those with a hit (about 6.2% of all), similar ones and a draw of the others.
Marburg entry inh – inhibitors of Marburg virus binding or cell entry; Marburg virus pseudotyped entry inhibition, cell reporter; Potency, µM (doses to about 37.8 µM), inactives show at the highest dose activity change, negative = inhibition, most hits filed as inhibitors; 1.8% of 300,000 active; AID 540276; calls by dose curve; tested in HEK293 cells; further: potency means the concentration at half of the fitted maximal effect
FMDV inh – antivirals against foot and mouth disease virus; FMDV antiviral cell-based qHTS; AID 1159524; Potency, µM (titrated, usually from 57.9 µM), without a hit: top-dose activity change, negative = inhibition, usual class: inhibitors; 1.2% of 410,000 active; calls by dose curve; tested in HEK293T cells; further: read-out not given here; potency means the concentration at half of the fitted maximal effect; nearly all actives have a fitted effect of over 45% in size
HCMV antiviral – human cytomegalovirus inhibition; 4.5% of 410,000 active; AID 1259415; activity change, negative = inhibition, % at 57.5 µM; HFF cells, HCMV-luciferase reporter, 72 h; stronger effect = lower value; in the data active means activity change below about -60%; inconclusive means no clear call, values can overlap the other calls; inactive means above about -39%
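Steps: HFFs plated, 16 h 37C; compounds added; HCMV-luciferase added to MOI 1 PFU/cell; 72 h 37C; OneGlo reagent, 5 min room temperature; luminescence read, normalized to controls.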
LASV entry inh – blocks Lassa virus binding to or entry into cells | Lassa virus pseudotype entry inhibition, cell reporter | Potency, µM (series often up to 37.9 µM), for inactives: top-dose activity change, negative = inhibition, usual class: inhibitors | 1.2% of 300,000 active; calls by dose curve; tested in HEK293 cells; further: potency means the concentration at half of the fitted maximal effect; nearly all actives have a fitted effect of over 50% in size
* hit, by the source's call; ? = inconclusive; / = no result shown; + = active, no number; [ ] = remark or other dose. On the % scale 0 is the no-effect control and ±100 the full control effect.

SMILES | Marburg entry inh | FMDV inh | HCMV antiviral | LASV entry inh
COc1ccc(-c2noc(N3CCN(c4cccc(C)c4C)CC3)n2)cc1OC | / | ? | -27.4 | 0.9%[46.1 µM]
CCCN1CCc2cccc3c2C1Cc1ccc(O)c(O)c1-3 (stereo not given) | ? | -8.4% | / | /
Cc1ccc(N2C(=O)c3cccc4c(N)ccc(c34)C2=O)c2cccnc12 | / | -17.0% | + | /
Cc1cnc(C)c(-c2cccc3c2OC(CNC(=O)C2(c4ccc(Cl)cc4)CC2)C3)n1 (stereo not given) | / | -7.7% | / | /
CCOC(=O)c1ccc(-[n+]2c(-c3ccccc3)cc(-c3ccccc3)cc2-c2ccccc2)cc1 | / | -19.8% | / | /
COc1cccc(/C=N/NC(=O)c2cc3c(OC)ccc(OC)c3[nH]2)c1O | / | -20.0% | -99.2* | /
COC(=O)c1[nH]c2ccc(C)cc2c1NC(=O)CN1CCN(c2ccccc2)CC1 | ? | ? | -64.5* | ?
O=C(CNC(=O)c1ccco1)OCC(=O)c1ccc([N+](=O)[O-])cc1 | 3.7%[46.1 µM] | -1.2% | -63.7* | -17.2%
CCC[C@@H](CN[C@@H](CNC)C(C)C)NCCCCc1ccccc1 | / | -16.5% | ? | /
CCOC(=O)C(=O)N1CCC(Cc2ccccc2)CC1 | 16.2%[46.1 µM] | 1.4% | -32.3 | 7.3%
CCOc1ccc2nc(NC3=NC(C)(C)C=C(C)N3)nc(C)c2c1 | ? | ? | 4.0 | -6.8%
Cc1ccc(N(CC(=O)NC2CCCC2)C(=O)c2nsc(Cl)c2Cl)cc1 | -12.0%[46.1 µM] | 3.6% | -74.9* | 3.6%[46.1 µM]
CC(C)(C)S(=O)(=O)N1Cc2cc(CO)ccc2[C@H]1CCO | / | / | 9.8 | /
COCCCN1C(=O)C(=O)/C(=C(/O)c2ccc(C)cc2)C1c1ccccc1 (stereo not given) | 8.9% | 13.1% | 50.6 | -2.9%
C=CC[C@]12C=C(OC)C(=O)C(OC)=C1O[C@@H](c1ccc3c(c1)OCO3)[C@H]2C | / | -17.5% | 30.8 | /
O=C(CNC(=O)c1cccs1)c1ccc([N+](=O)[O-])cc1 | ? | 13.8% | 27.7 | 0.3%
COc1ccc(-c2cc(C(=O)OCC(=O)NC3CC3)c3ccccc3n2)cc1 | / | 12.5% | 0.0 | /
Cc1n[nH]c(=S)n1Cc1ccccc1 | / | -7.4% | -82.2* | /
CCC1CN(CCC(=O)NC2CCOC(C)(C)C2)Cc2cc(OC)ccc2O1 (stereo not given) | / | -8.8% | / | /
COc1ccc(N2CCN(S(=O)(=O)c3ccc4c(c3)CC(C)N4C(C)=O)CC2)cc1 (stereo not given) | / | ? | -72.4* | -21.4%[46.1 µM]
COc1ccccc1-c1nc(N(C)C)c2ccccc2n1 | / | -11.8% | / | /
O=c1c2ccccc2nc(COc2ccccc2)n1/N=C/c1ccc(O)c(O)c1 | 1.8% | -2.3% | -23.6 | /
CCC1(O)C(=O)OCc2c1cc1n(c2=O)Cc2cc3c(N)cccc3nc2-1 (stereo not given) | ? | 0.7% | -98.4* | ?
CCOC(=O)C(CC)/C(C)=N\NC(=O)c1ccccc1O (stereo not given) | ? | 24.9% | -90.4* | -19.4%
Cc1ccc(Nc2nnc(-c3ccc(C)c(S(=O)(=O)NCc4nc5ccccc5[nH]4)c3)c3ccccc23)cc1 | ? | 46.9% | 12.2 | ?
SMILES | Marburg entry inh | FMDV inh | HCMV antiviral | LASV entry inh
C=CCN(C(=O)CCC(=O)O)[C@H]1CC(=O)N(c2ccc(OCCC)cc2)C1=O | -1.2% | / | / | /
Cc1ccc(C(=O)N/N=C/c2nc3ccccc3n2C)cc1 | -22.4% | / | -65.6* | ?
CC1CC(C)CN(C(=O)c2ccc(S(=O)(=O)N3CC(C)CC(C)C3)cc2)C1 (stereo not given) | ? | -19.9% | -65.0* | ?
CCCCCn1c(CN2CCN(c3cc(Cl)ccc3C)CC2)nc2c1c(=O)[nH]c(=O)n2C | 16.4µM* | 28.2µM* | ? | ?
O=C1NC(c2ccccc2)=C(c2nc3ccccc3s2)C(c2ccccc2)N1 (stereo not given) | -21.3% | ? | 48.7 | 9.2µM*
C=CCSc1nnc(NC(=O)c2nc(SCC)ncc2Cl)s1 | 2.5% | 8.5% | -28.4 | 0.4%
COc1ccc(S(=O)(=O)N2CCCC(C(=O)Nc3cccc(C(C)=O)c3)C2)cc1 (stereo not given) | ? | ? | -66.2* | 5.2%
CCN(CC)c1ccc(NC(=O)CN(C)S(=O)(=O)c2cccc3nsnc23)c(C)c1 | ? | -23.5% | -66.6* | 3.0%[46.1 µM]
CCCCCOC(=O)c1[nH]c2c(c1C)C(=O)CC(c1ccco1)C2 (stereo not given) | 0.461µM* | ? | / | ?
COc1cc(=O)n2c(c1C(=O)N(C)Cc1cscn1)CCN(Cc1c(C)[nH]c3ccccc13)CC2 | / | -5.9% | / | /
Cc1csc(NC(=O)c2ccc(OCC3CCCO3)cc2)n1 (stereo not given) | 4.47µM* | -67.5% | -12.6 | 3.55µM*
COC(=O)CCCn1c(C)cc(C(=O)CCl)c1C | ? | 28.2µM* | 15.5 | ?
CCc1ccc(S(=O)(=O)c2cn(Cc3ccccc3F)c3cc(OC)c(OC)cc3c2=O)cc1 | -17.0%[46.1 µM] | -12.3% | -7.6 | ?
COc1ccc(C2c3ccc4ccccc4c3Oc3ncn(CCO)c(=N)c32)cc1 (stereo not given) | ? | 0.5% | / | 8.91µM*
Cc1ccccc1NC(=S)NNc1ncc(C(F)(F)F)cc1Cl | ? | -26.3% | 1.5 | -39.0%
COc1ccc(-n2nc3ccc(N)cc3n2)cc1 | / | -23.2% | 72.6 | /
Cc1cc(C)cc(C(=O)NCc2nc(-c3cccc(NC(=O)c4ccccn4)c3)oc2C)c1 | / | 26.9% | / | /
OC(CN1CC=C(/C=C/c2ccc(Br)cc2)CC1)c1ccccc1 (stereo not given) | 11.2µM* | 48.0% | 10.0 | -32.7%[46.1 µM]
COc1ccc(/C=C/C(=O)c2cc(F)ccc2OC(=O)c2ccccc2OC)cc1OC | ? | 8.91µM* | -97.4* | ?
Clc1cccc(-n2cc(-c3ccccc3)c3c(NC4CCCC4)ncnc32)c1 | / | -23.7% | -23.7 | 12.9%[46.1 µM]
Cc1ccc(/C=C/C(=O)c2ccccc(=O)c2O)c(C)c1 | ? | ? | -81.9* | ?
Cc1ccsc1C(=O)C1CCCN(Cc2cnc(N)nc2)C1 (stereo not given) | ? | -19.9% | 15.0 | 12.0%[46.1 µM]
CC(C)(C)c1ccc(CN(Cc2ccccc2)C(c2ccccn2)c2nnnn2C(C)(C)C)cc1 (stereo not given) | ? | -21.5% | -28.9 | 5.62µM*
Cc1cc(=O)n(C(C)C(=O)N2CCCc3ccccc32)c2c1c(C)nn2-c1ccccc1 (stereo not given) | / | 6.7% | 7.1 | ?
CCCCc1c(-c2ccccc2OC)ncn1CCc1ccccc1Cl | / | 35.5µM* | ? | /
SMILES | Marburg entry inh | FMDV inh | HCMV antiviral | LASV entry inh
CC1CCc2c(sc(NC(=O)C3c4ccccc4Oc4ccccc43)c2C#N)C1 (stereo not given) | ? | -8.2% | -0.2 | ?
CC(C)CC(=O)NC(Nc1ccc([N+](=O)[O-])cc1)C(Cl)(Cl)Cl (stereo not given) | ? | 31.6µM* | -27.4 | ?
Cc1ccc(-c2nnc(Nc3ccc4c(c3)OCO4)c3ccccc23)cc1S(=O)(=O)NC(C)C | ? | 39.8% | -92.3* | ?
COc1ccccc1NS(=O)(=O)c1ccc2c(c1)N(C(C)=O)CC(C)S2 (stereo not given) | / | -25.0% | ? | /
C=C(CCN1C=C(C(C)=O)C(c2ccccc2)NC1=O)c1ccc(OC)cc1 (stereo not given) | 12.4%[14.2 µM] | / | / | /
O=S1(=O)CC=C(CSC(=S)NC2CCS(=O)(=O)C2)C1 (stereo not given) | 10.1%[46.1 µM] | 11.2µM* | 33.8 | -5.8%[46.1 µM]
O=C(COc1ccc2ccccc2c1)NC1CC(=O)N(c2cccc(F)c2)C1 (stereo not given) | / | -15.8% | 21.2 | 2.3%[46.1 µM]
